High-throughput results: PubChem BioAssay, National Center for Advancing Translational Sciences (NCATS)
MCF10A rerep: inducers of DNA re-replication in MCF 10A breast cells | hit rate 2.9% among 350,000 | Potency, µM (series often up to 46.1 µM), for inactives: top-dose activity, positive = re-replication, hits mostly activators | MCF 10A DNA re-replication, Hoechst nuclear intensity, 48 h; also: % of control where 0% means no effect; nearly all actives have a fitted effect of over 50% in size
KB-3-1 tox: kills parental KB-3-1 adenocarcinoma cells | Potency, µM (top dose mostly 46.1 µM), usual class: cytotoxic | hit rate 1.4% among 400,000 | KB-3-1 viability, CellTiter-Glo ATP luminescence, 72 h; also: % is scaled to controls: 0 for no effect and ±100 for the full control effect; nearly all actives have a fitted effect of over 60% in size
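Viability of parental KB-3-1 cells, measured by CellTiter-Glo luminescence, followed a 72 h incubation at 37 °C with pinned compounds in phenol-red-free DMEM containing 10% FBS.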
KB-V1 MDR tox: kills drug-selected multidrug resistant KB-V1 cells. KB-V1 MDR cells viability, CellTiter-Glo, 72 h. hit rate 3.4% among 400,000. Potency, µM (top dose mostly 46.1 µM), usual class: cytotoxic; also: % is scaled to controls: 0 for no effect and ±100 for the full control effect; nearly all actives have a fitted effect of over 60% in size
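In this primary screen, KB-V1 cells overexpressing P-gp are incubated with library compounds (lowest to highest concentration) for 72 h at 37 degrees C before a luminescent ATP viability read.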
PINK1 expr mod: changes PINK1 expression; PINK1 immunofluorescence, high-content cytometry, 24 h; Potency, µM (titrated, usually from 76.6 µM), for inactives: at the highest dose activation (PINK1 increase), most hits filed as activators; hit rate 0.2% among 410,000; AID 624263; active = well fitted activation curve with a large enough effect; inconclusive = small, poorly fitted or top-dose-only effect; cell line not stated here; also: % of control where 0% means no effect; nearly all actives have a fitted effect of over 65% in size
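Stable cell line treated 24 h with compounds at 5 concentrations (CCCP controls), then fixed and immunostained for PINK1 plus nuclear and cell stains; PINK1 immunofluorescence quantified by laser-scanning microplate cytometry.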
ALOX12 inh: inhibitors of human 12S-lipoxygenase ALOX12 | purified 12hLO, xylenol orange hydroperoxide absorbance | Potency, µM (series often up to 108 µM), for the others: at the top dose activity change, negative = inhibition, usual class: inhibitors | P18054 | hit rate 1.1% among 580,000; also: % is scaled to controls: 0 for no effect and ±100 for the full control effect
Target sequence (P18054 whole entry, looked up): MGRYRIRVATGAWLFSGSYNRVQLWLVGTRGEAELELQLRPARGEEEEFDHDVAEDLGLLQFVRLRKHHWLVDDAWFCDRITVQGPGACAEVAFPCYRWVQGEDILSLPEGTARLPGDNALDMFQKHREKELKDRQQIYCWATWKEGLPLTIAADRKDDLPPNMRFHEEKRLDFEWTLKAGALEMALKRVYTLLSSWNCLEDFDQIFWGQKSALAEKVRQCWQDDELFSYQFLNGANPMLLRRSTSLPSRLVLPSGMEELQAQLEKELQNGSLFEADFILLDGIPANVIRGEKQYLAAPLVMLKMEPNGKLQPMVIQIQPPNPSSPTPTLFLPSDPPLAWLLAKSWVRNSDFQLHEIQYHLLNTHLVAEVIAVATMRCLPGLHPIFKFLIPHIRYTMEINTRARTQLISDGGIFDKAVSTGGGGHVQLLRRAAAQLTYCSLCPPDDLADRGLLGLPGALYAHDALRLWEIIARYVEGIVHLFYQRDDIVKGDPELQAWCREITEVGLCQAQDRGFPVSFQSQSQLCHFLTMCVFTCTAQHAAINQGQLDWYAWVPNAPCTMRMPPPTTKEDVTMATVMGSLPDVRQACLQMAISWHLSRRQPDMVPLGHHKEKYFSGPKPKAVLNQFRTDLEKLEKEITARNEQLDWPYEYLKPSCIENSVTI
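Hydroperoxide product was detected by ferrous iron/xylenol orange as the 573 to 405 nm absorbance ratio. Arachidonic acid at 40 uM (final) was turned over for 30 min at room temperature by 150 nM human 12hLO, pH 7.0 Hepes buffer, after 15 min compound preincubation.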
SW480 rerep: inducers of DNA re-replication in SW480 colon cancer cells; SW480 DNA re-replication, Hoechst DNA content imaging, 48 h; hit rate 1.8% among 340,000; Potency, µM (doses to about 46.1 µM), inactives show at the highest dose re-replication activation, actives largely listed as activators; also: % of control where 0% means no effect; nearly all actives have a fitted effect of over 55% in size
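First, 250 cells per well were seeded. Next, compound or vehicle (23 nL) was pinned in, plates sat 48 hr at 37 C. Finally Hoechst was added for 40 min before fluorescence scanning.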
* marks the source's active call; other numbers are inactive results; i = inactive; ? = inconclusive; nt = no result given; ! = a repeat was not active; [ ] = dose if it differs, or a comment. In the library only some 5.8% were active in any assay of this set; here they are far more common. Unless noted, calls follow the shape of the dose curve; as a rule, active = well fitted curve in the direction sought with a large enough effect; inconclusive = small, poorly fitted or top-dose-only effect, or another doubt; inactive = no such curve, though single readings can be large; an effect the other way counts as inactive or inconclusive. Potency is read from the fitted curve at half-maximal effect.

SMILES | MCF10A rerep | KB-3-1 tox | KB-V1 MDR tox | PINK1 expr mod | ALOX12 inh | SW480 rerep
COc1ccc(CNC(=O)c2c(Nc3ccccc3C)sc(C(=O)c3ccccc3)c2N)cc1 | nt | ? | ? | ? | -0.5% | nt
COc1ccccc1OCC(=O)N(Cc1nc(-c2ccccc2)no1)C1CCCCC1 | 15.7% | ? | 16.4µM* | 6.8% | ? | 10.6%
CCOC(=O)N1CCN(c2ncc3c(n2)CC(c2ccc(Cl)cc2)CC3=O)CC1 (configuration not stated) | nt | i | 16.4µM* | 18.2% | ? | nt
CCOC(=O)c1oc2ccc(S(=O)(=O)N3CCC(C)CC3)cc2c1C | 16.3% | i | 16.4µM* | -0.1%[38.3 µM] | 8.6% | 1.2%
COCCn1c(=NC(=O)c2ccc(S(=O)(=O)N3CCCc4ccccc43)cc2)sc2cc(S(C)(=O)=O)ccc21 | ? | i | 1.84µM* | 2.1% | -11.5% | ?
COc1ccc2c(c1)cc(C(=O)Nc1c(C)cccc1C)n2C | nt | nt | nt | nt | -28.6% | nt
CSc1cccc(NC(=O)COc2coc(CN3CCSCC3)cc2=O)c1 | nt | nt | nt | nt | -14.5% | nt
COc1cccc(S(=O)(=O)Nc2ccc3c(c2)C(=O)N(C)C[C@H](OC)[C@H](C)CN(Cc2ccccc2F)[C@@H](C)CO3)c1 | nt | ? | 14.6µM* | nt | ? | nt
Cc1ccccc1OCC(=O)Nc1ccc(N2CCN(C(=O)c3ccco3)CC2)cc1 | 0.2% | ? | 7.31µM* | 1.2% | 1.4% | -2.2%
CCOC(=O)N1CCN(c2c(NCc3ccc(Cl)cc3)c(=O)c2=O)CC1 | 10.3µM* | 10.3µM* | i | 9.7% | 29.0%[57.4 µM] | 6.51µM*
O=C(Cc1ccc(F)cc1)N1CCC2(CC1)NC(=O)N(c1ccccc1Cl)N2 | nt | nt | nt | nt | 1.26µM* | nt
COc1ccc(CC(=O)N2CCc3cc(OC)c(OC)cc3C2COc2ccc(F)cc2)cc1OC (configuration not stated) | nt | i | i | -1.9% | 8.3% | nt
Cc1cc(NC(=O)c2ccc3nc(-c4ccccc4)c(-c4ccccc4)nc3c2)no1 | 9.2µM* | i | ? | 16.7%[38.3 µM] | -3.6% | ?
Oc1c(C(Nc2ccccn2)c2cccnc2)cc(Cl)c2cccnc12 (configuration not stated) | 23.1µM* | ? | i | 1.9% | ? | 6.51µM*
O=C(NCc1ccco1)c1cc([N+](=O)[O-])ccc1N1CCCCC1 | ? | i | i | -1.5% | -18.0% | 3.0%
Cc1noc(C)c1-c1cc2c(cc(C)n2CCN(C)C)c(-c2ccccc2O)n1 | nt | nt | nt | nt | 79.4µM* | nt
COc1ccc(NC(=O)c2oc3ccc(S(=O)(=O)N4CCCCC4)cc3c2C)cc1 | nt | i | 6.51µM* | 2.1% | -15.3% | nt
CSc1cccc(NC(=O)CSc2nnc(C(C)N3C(=O)COc4ccccc43)n2C)c1 (configuration not stated) | nt | nt | nt | nt | -11.4% | nt
CCOC(=O)c1c(-c2ccccc2)csc1NC(=O)CSc1ccccc1 | 9.4% | i | 18.4µM* | 0.2% | 14.0% | -1.0%
CCc1cccc(NC(=O)Cn2nc3c(cc2=O)CCCC3)c1 | nt | nt | nt | nt | 20.5% | nt
O=C1C(Nc2ccccc2)=CC(=O)c2ncccc21 | nt | nt | nt | nt | 10.5%[176 µM] | nt
COc1ccc(NC(=O)c2noc3c2CC(C)CC3)c(OC)c1 (configuration not stated) | nt | nt | nt | nt | -36.1% | nt
CCOC(=O)C1(Cc2cccc(OC)c2)CCCN(C(=O)CSc2ccncc2)C1 (configuration not stated) | nt | nt | nt | nt | 16.8% | nt
COc1cc(C2c3cc4c(cc3C3OC(=O)C2C3CO)OCO4)cc(OC)c1OC (configuration not stated) | nt | ? | 0.206µM* | 11.9% | -3.5% | nt
COc1ccc(/C=N/NC(=S)NCc2ccccc2)cc1OC | -20.9% | i | 20.6µM* | -0.5% | ? | -6.9%
SMILES | MCF10A rerep | KB-3-1 tox | KB-V1 MDR tox | PINK1 expr mod | ALOX12 inh | SW480 rerep
C/C(Cl)=C/C[N+]1(CC#Cc2cccc3ccccc23)CCOCC1 | nt | nt | nt | nt | -1.0% | nt
O=C(N/N=C/c1cccnc1)C1CC1 | nt | nt | nt | nt | 24.8% | nt
O=[N+]([O-])c1ccccc1/C=N\N1CCN(Cc2ccccc2Cl)CC1 | 3.9% | i | i | -0.1% | 140.5% | -17.2%
COc1ccc(C(C)=O)cc1CSc1nnc(-c2ccccc2O)n1-c1ccccc1 | -7.4% | i | i | -0.4%[38.3 µM] | 1.9% | 1.8%
Cc1ccc(C)c(OCC(=O)NCCNC(=O)COc2cc(C)ccc2C)c1 | 18.9% | i | 18.4µM* | 1.6%[38.3 µM] | ? | -2.7%
O=C(/C=C/c1cccc(O)c1)c1ccsc1 | nt | nt | nt | nt | -27.3% | nt
CCOC(=O)c1snc2c(=O)[nH]cnc12 | ? | i | i | -5.9%[38.3 µM] | -20.6% | 5.0%
CCC(NC(=O)CCc1ccsc1)c1ccccc1OC (configuration not stated) | nt | nt | nt | nt | 4.5% | nt
Cn1cc(C(=O)NC2(C)CCS(=O)(=O)C2)c2ccccc21 (configuration not stated) | nt | nt | nt | nt | 12.6µM* | nt
Clc1ccc(-c2csc(NC3CC3)n2)cc1Cl | nt | nt | nt | nt | 10µM* | nt
CCN(CC)CCNS(=O)(=O)c1ccc(OC)c(Br)c1 | ? | i | i | -0.8% | 3.55µM* | -4.9%
COc1ccc(N2CCN(C(=O)NCc3ccc(C)cc3)CC2)cc1 | ? | 0.517µM* | 5.8µM* | 4.2% | -10.0% | ?
C=CCNC(=O)c1onc(CCl)c1C(=O)OC | 18.4µM* | ? | ? | 3.6% | -14.0% | ?
CC1CC(C)CN(C(=O)COC(=O)c2ccc3c(c2)OCO3)C1 (configuration not stated) | 2.3% | i | i | 0.2% | 0.0% | -2.3%
CCS(=O)(=O)N1CCc2cc(C(=O)CSc3nnc(C4CC4)n3Cc3ccccc3)ccc21 | nt | nt | nt | nt | 19.1% | nt
